Data on 29 compounds can be found in PubChem BioAssay (EPA / NIEHS).

Where “and” joins values, the source holds several entries; their conditions need not be identical. Identical values can stand only once. Results filed as inconclusive are left out. Calls of active or inactive are those of the source. Rule for the calls: active = hit-call score of the fitted dose curve at least 0.9, where 1 is the maximum; inconclusive = response in the unintended direction; inactive = score below 0.9.

The nature of one experiment: LTEA_HepaRG_LDH_cytotoxicity: Cytotoxicity Assessment in the Life Technologies and Expression Analysis (LTEA) Assay (AID 2283563).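 For AC50: LDH activity released into spent culture medium as a marker of cell death.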 In a few lines: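 Cells were thawed and plated for 48 h. Medium was then replaced with serum-free induction medium. Chemicals (8 half-log points, maximum 100 uM, 0.5% DMSO) were added in duplicate for 48 h, after which spent medium was assayed for LDH.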
A word on the AC50: it is the concentration at which the activity in the assay is half-maximal. Consider `Cc1[nH]cnc1C[C@H]1CCc2c(C)c3ccccc3n2C1=O`, for which the AC50 is 27.6 µM (active).
The same measure, in the same setting: the figure for `CCCCCCc1ccc(O)cc1O` is 77.7 µM (active).
As for `CC(=O)OC[C@H]1O[C@@](COC(C)=O)(O[C@H]2O[C@H](COC(C)=O)[C@@H](OC(C)=O)[C@H](OC(C)=O)[C@H]2OC(C)=O)[C@@H](OC(C)=O)[C@@H]1OC(C)=O`, the compound was called inactive.
Same read-out and setting: the same measure for `O=P(OC(CCl)CCl)(OC(CCl)CCl)OC(CCl)CCl`: “inactive”; for `COc1ccc(-n2nc(C(F)F)cc2-c2ccc(S(C)=O)cc2)cc1` (configuration not stated): “inactive”; for `O=C(O)c1cc(N=Nc2ccc(S(=O)(=O)Nc3ccccn3)cc2)ccc1O`: “inactive”.
Still for that read-out and setting: the entry for `CC(C)c1cccc(C(C)C)c1N1C(=O)c2ccc(O)cc2C1=O` is “inactive”.
As to `CC(=O)OCCC(C)C`, the result was inactive.
Still for that read-out and setting: the entry for `O=C(O)c1cccc(N(Cc2cccnc2)c2ccc(OC(F)F)c(OC(F)F)c2)c1` is “inactive”.

A short description of a further experiment: ATG_XTT_Cytotoxicity: Cytotoxicity Assessment in the Attagene TRANS-FACTORIAL HepG2 Assay (AID 2283584).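 For AC50: cells exposed to compound for 24 h before reading; active means loss of viability signal versus DMSO baseline.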 The gist of the method:
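Cells: human HepG2, transiently transfected with MRTU reporter constructs. Exposure 24 h. Readout: XTT, cell number. Baseline/neg ctrl DMSO; loss-of-signal scored.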
Turning to `O=c1n(CC2CO2)c(=O)n(CC2CO2)c(=O)n1CC1CO1` (configuration not stated), the call was inactive.
Consider `O=C1CCC(N2C(=O)c3ccccc3C2=O)C(=O)N1` (configuration not stated), for which the outcome was inactive.
On the same count and under the same terms, the same measure for `Cc1ccc(S(=O)(=O)O)cc1C`: “inactive”.
Still for that read-out and setting: the same measure for `C1N2CN3CN1CN(C2)C3`: “inactive”; for `COC(=O)c1c(Cl)c(Cl)c(C(=O)OC)c(Cl)c1Cl`: “inactive”.
Still for that read-out and setting: the same measure for `CN(C)c1ccc(N=NS(=O)(=O)O)cc1`: “inactive”; for `CC(C)CC(C)(O)C#CC(C)(O)CC(C)C` (configuration not stated): “inactive”.
Regarding `O=C1OC(=O)C2C3C=CC(C3)C12` (configuration not stated), the compound was classed as inactive.
On the same count and under the same terms, the same measure for `COC(=O)c1ccccc1O`: “inactive”.
On to `O=C(CCCCCCCCc1cccnc1)N1CCC(C=C(c2ccccc2)c2ccccc2)CC1`, for which the AC50 is 33.8 µM (active).
As for `C[C@](N)(Cc1ccc(O)c(O)c1)C(=O)O`, the compound was called inactive.
For `Cn1cnc([N+](=O)[O-])c1Sc1ncnc2nc[nH]c12`, the compound was called inactive.
On the same count and under the same terms, the same measure for `O=C1CCCCCN1`: “inactive”; for `Oc1ccc2c(c1)-c1ccccc1C2`: “inactive”; for `CC(C)=CCC/C(C)=C\CO`: “inactive”.
Regarding `CCC(C)(C)C(=O)O[C@H]1C[C@@H](C)C=C2C=C[C@H](C)[C@H](CC[C@@H]3C[C@@H](O)CC(=O)O3)[C@H]21`, the call was inactive.
Same read-out and setting: the same measure for `Nc1cccc(N)c1`: “inactive”.
The same measure, in the same setting: the same measure for `Nc1nc2ncc(CNc3ccc(C(=O)N[C@@H](CCC(=O)O)C(=O)O)cc3)nc2c(=O)[nH]1`: “inactive”.
On the same count and under the same terms, the same measure for `Cn1c(=O)c2c(ncn2C)n(C)c1=O`: “inactive”; for `O=C(OC[C@H]1O[C@@H](OC(=O)c2cc(O)c(O)c(OC(=O)c3cc(O)c(O)c(O)c3)c2)[C@H](OC(=O)c2cc(O)c(O)c(OC(=O)c3cc(O)c(O)c(O)c3)c2)[C@@H](OC(=O)c2cc(O)c(O)c(OC(=O)c3cc(O)c(O)c(O)c3)c2)[C@@H]1OC(=O)c1cc(O)c(O)c(OC(=O)c2cc(O)c(O)c(O)c2)c1)c1cc(O)c(O)c(OC(=O)c2cc(O)c(O)c(O)c2)c1`: “inactive”.
As for `Cc1[nH]cnc1C[C@H]1CCc2c(C)c3ccccc3n2C1=O`, the compound was called inactive.
Regarding `CCCCCCc1ccc(O)cc1O`, the compound was called inactive.
Turning to `CC(=O)OC[C@H]1O[C@@](COC(C)=O)(O[C@H]2O[C@H](COC(C)=O)[C@@H](OC(C)=O)[C@H](OC(C)=O)[C@H]2OC(C)=O)[C@@H](OC(C)=O)[C@@H]1OC(C)=O`, the result was inactive.
Same read-out and setting: the same measure for `O=P(OC(CCl)CCl)(OC(CCl)CCl)OC(CCl)CCl`: “inactive”.
For the compound `COc1ccc(-n2nc(C(F)F)cc2-c2ccc(S(C)=O)cc2)cc1` (configuration not stated), the result was inactive.
On the same count and under the same terms, the entry for `O=C(O)c1cc(N=Nc2ccc(S(=O)(=O)Nc3ccccn3)cc2)ccc1O` is “inactive”; for `CC(C)c1cccc(C(C)C)c1N1C(=O)c2ccc(O)cc2C1=O` it is “inactive”; for `CC(=O)OCCC(C)C` it is “inactive”.
The same measure, in the same setting: the same measure for `O=C(O)c1cccc(N(Cc2cccnc2)c2ccc(OC(F)F)c(OC(F)F)c2)c1`: “inactive”.

The next experiment is described as follows: TOX21_p53_BLA_p2_viability: Viability Assessment in the Tox21 HCT-116 p53 Agonism Beta-lactamase Assay, Phase 2 (AID 2283591).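 Note: compound exposure lasted 16 h at 37 °C; actives lower the ATP signal meaning cytotoxicity.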 In a few lines:
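HCT-116 p53-bla cells (4000/well) rested 5 h at 37C, then received compounds in DMSO (217-fold dilution) for 16 h at 37C, 5% CO2. After the CCF4 read, CellTiter-Glo was added; ATP luminescence was read after 30 min at room temperature.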
Regarding `O=c1n(CC2CO2)c(=O)n(CC2CO2)c(=O)n1CC1CO1` (configuration not stated), the compound was classed as inactive.
Same read-out and setting: the same measure for `O=C1CCC(N2C(=O)c3ccccc3C2=O)C(=O)N1` (configuration not stated): “inactive”; for `Cc1ccc(S(=O)(=O)O)cc1C`: “inactive”; for `C1N2CN3CN1CN(C2)C3`: “inactive”.
For the compound `COC(=O)c1c(Cl)c(Cl)c(C(=O)OC)c(Cl)c1Cl`, the outcome was inactive.
On the same count and under the same terms, the entry for `CN(C)c1ccc(N=NS(=O)(=O)O)cc1` is “inactive”; for `CC(C)CC(C)(O)C#CC(C)(O)CC(C)C` (configuration not stated) it is “inactive”; for `O=C1OC(=O)C2C3C=CC(C3)C12` (configuration not stated) it is “inactive”.
On to `COC(=O)c1ccccc1O`, for which the result was inactive.
On to `O=C(CCCCCCCCc1cccnc1)N1CCC(C=C(c2ccccc2)c2ccccc2)CC1`, for which the AC50 is 10 µM (active).
Turning to `C[C@](N)(Cc1ccc(O)c(O)c1)C(=O)O`, the result was inactive.
Same read-out and setting: the entry for `Cn1cnc([N+](=O)[O-])c1Sc1ncnc2nc[nH]c12` is “inactive”; for `O=C1CCCCCN1` it is “inactive”.
The same measure, in the same setting: the same measure for `Oc1ccc2c(c1)-c1ccccc1C2`: “inactive”; for `CC(C)=CCC/C(C)=C\CO`: “inactive”.
The same measure, in the same setting: the entry for `CCC(C)(C)C(=O)O[C@H]1C[C@@H](C)C=C2C=C[C@H](C)[C@H](CC[C@@H]3C[C@@H](O)CC(=O)O3)[C@H]21` is “inactive”; for `Nc1cccc(N)c1` it is “inactive”.
Take `Nc1nc2ncc(CNc3ccc(C(=O)N[C@@H](CCC(=O)O)C(=O)O)cc3)nc2c(=O)[nH]1`: the result was inactive.
Turning to `Cn1c(=O)c2c(ncn2C)n(C)c1=O`, the result was inactive.
As to `O=C(OC[C@H]1O[C@@H](OC(=O)c2cc(O)c(O)c(OC(=O)c3cc(O)c(O)c(O)c3)c2)[C@H](OC(=O)c2cc(O)c(O)c(OC(=O)c3cc(O)c(O)c(O)c3)c2)[C@@H](OC(=O)c2cc(O)c(O)c(OC(=O)c3cc(O)c(O)c(O)c3)c2)[C@@H]1OC(=O)c1cc(O)c(O)c(OC(=O)c2cc(O)c(O)c(O)c2)c1)c1cc(O)c(O)c(OC(=O)c2cc(O)c(O)c(O)c2)c1`, the AC50 was 17.2 µM (active) and 5.28 µM (active).
Turning to `Cc1[nH]cnc1C[C@H]1CCc2c(C)c3ccccc3n2C1=O`, the compound was called inactive.
For `CCCCCCc1ccc(O)cc1O`, the AC50 was 69.2 µM (active) and 73.3 µM (active).
For the compound `CC(=O)OC[C@H]1O[C@@](COC(C)=O)(O[C@H]2O[C@H](COC(C)=O)[C@@H](OC(C)=O)[C@H](OC(C)=O)[C@H]2OC(C)=O)[C@@H](OC(C)=O)[C@@H]1OC(C)=O`, the call was inactive.
Still for that read-out and setting: the same measure for `O=P(OC(CCl)CCl)(OC(CCl)CCl)OC(CCl)CCl`: “inactive”.
Same read-out and setting: the same measure for `COc1ccc(-n2nc(C(F)F)cc2-c2ccc(S(C)=O)cc2)cc1` (configuration not stated): “inactive”; for `O=C(O)c1cc(N=Nc2ccc(S(=O)(=O)Nc3ccccn3)cc2)ccc1O`: “inactive”.
On to `CC(C)c1cccc(C(C)C)c1N1C(=O)c2ccc(O)cc2C1=O`, for which the AC50 was 66.7 µM (active).
Regarding `CC(=O)OCCC(C)C`, the result was inactive.
With `O=C(O)c1cccc(N(Cc2cccnc2)c2ccc(OC(F)F)c(OC(F)F)c2)c1`, the compound was classed as inactive.
